Screening results: PubChem, several laboratories
Rows were chosen to be rich in hits. Some 13% of all compounds tested hit in one or more screens of this group.
RAM network inh = inhibitors of the yeast RAM network, primary screen, dse1pr::URA3 reporter, 5-FOA selection | S. cerevisiae dse1pr::URA3 reporter, 5-FOA growth OD615, 2 d; analog-sensitive cbk1-as2 kinase mutant strain | inhibition, % at 50 µM | 1.8% of 190,000 active;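 active means inhibition above a set limit, 3 SD over mean compound inhibition, cut at about 8.4% in these data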;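 further: 0% = DMSO-only wells with no growth and 100% = 10 µM 1-NA-PP1 full growth; inhibition rescues growth on 5-FOA so higher OD means more RAM inhibition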
L major viab = Leishmania major promastigote growth inhibition, primary screen. Leishmania major promastigotes, resazurin fluorescence viability. inhibition, % at 10 µM. 9% of 200,000 active; in the data active means inhibition above about 50%;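 further: promastigotes grown with compound for 44 hours at 28 °C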
CHOP inhibitor = inhibitors of CHOP promoter induction, primary screen, cell-based, unfolded protein response, luciferase reporter | CHO-K1 CHOP-promoter luciferase, tunicamycin-induced, 15-18 h | 3.8% of 220,000 active | inhibition, % at 10 µM;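 active means compounds that reduced the stress-induced luciferase reporter signal by more than about 70% of percent inhibition, limit read from the data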;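 further: 0% = tunicamycin plus vehicle and 100% = wells without tunicamycin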
WT yeast gro inh = growth inhibition of WT strain, primary screen, mitochondrial fusion inhibitor project, WT and mutant strains, chemical genetic; mitochondrial fusion phenotypic screen; inhibition, % at 10 µM; 2.1% of 190,000 active; AID 1362, 2008; in the data active means inhibition above about 58%; tested in S. cerevisiae
L major 1uM = Leishmania major promastigote growth inhibition, confirmation, 1 µM repeat of primary hits; shares compounds with L major viab; L. major promastigote growth, resazurin fluorescence, 48 h; inhibition, % at 1 µM; 13% of 1,100 active; AID 1258, 2008;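 active means inhibition above about 50% in both repeat tests, limit read from the data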
Active calls of the source: *.

Screening Nc1ccc2nn(-c3ccccc3)nc2c1 returned RAM network inh 0, L major viab 81*, CHOP inhibitor -29, WT yeast gro inh 63* and L major 1uM -22.
`COc1ccc2nc(C)cc(SCC(=O)N/N=C/c3ccccc3)c2c1` gave RAM network inh -2, L major viab 47, CHOP inhibitor 34 and WT yeast gro inh -10.
Screening Cc1nc(-c2cn[nH]c2)c2cc(C)oc2n1 returned RAM network inh 1, L major viab 62*, CHOP inhibitor 53, WT yeast gro inh -1 and L major 1uM -8.
`c1ccc(Sc2cccc3ccccc23)c(CNC2=NCCN2)c1` gave RAM network inh 0, L major viab 99*, CHOP inhibitor 6, WT yeast gro inh 67 and L major 1uM -11.
Cc1ccc(-n2cccc2C(=S)N=P(N(C)C)(N(C)C)N(C)C)cc1 was read as RAM network inh 2, L major viab 57*, CHOP inhibitor 1, WT yeast gro inh 65* and L major 1uM -6.
COc1cc(OC)c(CN2CCC(CO)(CCOc3ccccc3)CC2)c(OC)c1 was read as RAM network inh 2, L major viab 2, CHOP inhibitor -2 and WT yeast gro inh 4.
Screening CCOc1ccc(-n2c(SCC(N)=O)nc3c([nH]c4ccccc43)c2=O)cc1 returned RAM network inh 5, L major viab 68*, CHOP inhibitor -8, WT yeast gro inh 13 and L major 1uM 2.
For COc1ccccc1N1CCN(CCCCNS(=O)(=O)c2cccc3c(N(C)C)cccc23)CC1 the results were CHOP inhibitor -5.
For CC(OC(=O)c1ccc2c(=O)n3c(nc2c1)CCCCC3)C(=O)Nc1ccc(Cl)cn1 (stereo unspecified) the results were RAM network inh 5, L major viab -4, CHOP inhibitor 60 and WT yeast gro inh -17.
Screening Nc1nonc1C(=O)NCCNS(=O)(=O)c1ccc(F)cc1 returned RAM network inh 1, L major viab -6, CHOP inhibitor 37 and WT yeast gro inh -8.
`O=C1CCCC2=C1C(c1ccsc1)CC(=O)N2c1ccccc1F` (stereo unspecified) gave RAM network inh 1, L major viab -5, CHOP inhibitor -11 and WT yeast gro inh 0.
COc1ccccc1NC(=S)N(Cc1ccco1)Cc1cc2cccc(C)c2[nH]c1=O was read as RAM network inh 3, L major viab 100*, CHOP inhibitor -15, WT yeast gro inh 1 and L major 1uM 18.
Cn1c(CN2CCCC2)nc2cc(NS(=O)(=O)c3ccc(Cl)cc3)ccc21 was read as RAM network inh -1, L major viab 99*, CHOP inhibitor 5 and L major 1uM -11.
For OCC1(CCc2ccccc2)CCN(Cc2c(F)ccc(F)c2F)CC1 the results were RAM network inh 0, L major viab 2, CHOP inhibitor 8 and WT yeast gro inh -1.
Screening N#Cc1cc(-c2ccccc2)nc(NN)n1 returned CHOP inhibitor -7.
For CCOC(=O)Nc1ccc2c(c1)N(C(=O)N1CCN(C)CC1)c1ccccc1S2 the results were RAM network inh 0, L major viab 84*, CHOP inhibitor 16, WT yeast gro inh 52 and L major 1uM 10.
`COC(=O)c1c(C)nn(-c2ccc(F)c(Cl)c2)c1-c1cc(C)on1` gave CHOP inhibitor -9.
Screening Fc1ccccc1Sc1ccccc1CNC1=NCCN1 returned RAM network inh 0, L major viab 99*, CHOP inhibitor -27, WT yeast gro inh 80* and L major 1uM 5.
For Cn1c(-c2ccccn2)[n+](C)c2ccccc21 the results were RAM network inh 1, L major viab -1, CHOP inhibitor 1 and WT yeast gro inh 0.
For N=c1c2c(n(Cc3ccccc3)c3c1CCC3)CCC2 the results were RAM network inh 2, L major viab 100*, WT yeast gro inh 71* and L major 1uM 94*.
O=C(CSCc1c(F)cccc1Cl)Nc1ccccc1C(=O)N1CCOCC1 was read as RAM network inh 0, L major viab -6, CHOP inhibitor 12 and WT yeast gro inh 2.
`COc1ccccc1OCCC(=O)OCC(=O)NCc1ccc(Cl)cc1` gave RAM network inh 2, L major viab 3, CHOP inhibitor -6 and WT yeast gro inh -7.
Cc1ccc(C(O)P(=O)(OC2CCCCC2)OC2CCCCC2)cc1 (stereo unspecified) was read as RAM network inh -1, L major viab 89*, CHOP inhibitor 27, WT yeast gro inh 9 and L major 1uM 13.
Oc1ccccc1-c1nc(/C=C/c2ccccc2)nn1-c1ccccc1 was read as RAM network inh 5, L major viab 98*, CHOP inhibitor 32, WT yeast gro inh 64* and L major 1uM 6.
Screening Cc1cc(C)n(CCc2nc(-c3cc4ccccc4o3)cs2)n1 returned RAM network inh 4, L major viab 100*, CHOP inhibitor 57 and L major 1uM -2.
Screening C[C@@H]1C[C@@H]2OC(=O)[C@]3(C)[C@H]2[C@@H](OC3(C)O)[C@]2(C)C(=O)C=C[C@H]12 (stereo partly specified) returned CHOP inhibitor -47.
For O=C(Nc1cccc(Cl)c1)O/N=C\c1ccncc1 the results were RAM network inh 0, L major viab 0, CHOP inhibitor -10 and WT yeast gro inh -21.
`COc1cc(SC)ccc1C(=O)Nc1nccs1` gave RAM network inh 1, L major viab 9, CHOP inhibitor -13 and WT yeast gro inh 33.
`C/C(=N\O)c1ncc(C(F)(F)F)cc1Cl` gave RAM network inh 1, L major viab -4, CHOP inhibitor -20 and WT yeast gro inh 3.
`O=[N+]([O-])c1ccc(NC(=S)N2CCc3ccccc3C2)cc1` gave RAM network inh 0, L major viab 7, CHOP inhibitor 7 and WT yeast gro inh 12.
`CN(C)c1cc[n+](Cc2c(Cl)cccc2Cl)cc1` gave RAM network inh 1, L major viab 84*, CHOP inhibitor 0, WT yeast gro inh 34 and L major 1uM -2.
Screening CN1CCN(c2nc(-c3ccccc3)ncc2S(=O)(=O)c2ccccc2)CC1 returned RAM network inh 1, L major viab 20, CHOP inhibitor 7 and WT yeast gro inh -8.
`S=C(Nc1ccc(Oc2ccc(NC(=S)NC3CCCCC3)cc2)cc1)NC1CCCCC1` gave RAM network inh 7, L major viab 58*, CHOP inhibitor 34, WT yeast gro inh -15 and L major 1uM 3.
For O=C(NCc1ccco1)c1cccc(NS(=O)(=O)c2cccc(F)c2)c1 the results were RAM network inh 3, L major viab 58*, CHOP inhibitor -2, WT yeast gro inh -5 and L major 1uM -13.
CCCn1c(-c2ccc(OC)cc2)nc2ccccc21 was read as RAM network inh 0, L major viab 96*, CHOP inhibitor 8, WT yeast gro inh 32 and L major 1uM 12.
